# “And” between values parts separate entries of the source, which are not always exact repeats. Equal entries are not always repeated. Compounds without any hit were thinned out: in the full panel of roughly 83,000, 20% have a hit.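 Compound tested at a single concentration for 48 hours in 96-well plates; a percent growth value below 10 was scored as active.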 A number with no mark means an inactive call. The source made the active and inactive calls.
# Tested on: MDA-MB-468 breast
# Assay: NCI-60 one-dose screen, 48 h (100 = growth as untreated, 0 = no growth, -100 = all killed)
# Settings: 10 µM unless noted
row,Compound,growth
1,O=C(O)c1cc([N+](=O)[O-])ccc1Cl,109%
2,COc1ccc(C2CC(=O)c3c(O)cc(OC4OC(COC5OC(C)C(O)C(O)C5O)C(O)C(O)C4O)cc3O2)cc1O (centres undefined),96.9%
3,COc1cc(Cn2cc3c(c2)-c2onc(CN4CCCC4)c2CC3)cc(OC)c1OC,82.7%
4,CCOc1ccc(NC(=O)CSc2oc(-c3ccccc3)nc2S(=O)(=O)c2ccc(C)cc2)cc1,53%
5,COc1ccc2oc3cc(NCCN(C)C)ccc3c(=O)c2c1,103% and 88.7%
6,Nc1nc(-c2cc3c(cc2Cl)NC(=O)/C3=C/c2ccccc2)cs1,33.7%
7,O=c1oc2ccc(Br)cc2c(=O)n1-c1ccc(F)cc1F,-2.96% (active)
8,C#C[C@]1(O)CC[C@H]2[C@@H]3CC=C4c5nc(Nc6ccc(OC)cc6OC)sc5CC[C@]4(C)[C@H]3CC[C@@]21C,-6.78% (active)
9,CCNc1nc(C(F)(F)F)nc2c1sc(=S)n2-c1ccccc1,81.6%
10,Cc1ccc(CN2CCC(C(=O)Nc3ccc(-c4cc5ccccc5[nH]4)cc3)CC2)o1,5.26% (active)
11,O=[N+]([O-])c1ccc2c(N=Nc3ccc4ccccc4c3O)c(O)cc(S(=O)(=O)O)c2c1,106%
12,NC(=S)N/N=C/c1ccc(Cl)cc1,97.3%
13,COc1ccc(C(=O)NC(=O)Nc2ccc3c(c2)NC(=O)/C3=C\c2[nH]c(C)c(C(=O)O)c2C)cc1,76.2%
14,O=[N+]([O-])c1cccc(-c2nc3sccn3c2-c2ccnc(NCCCNS(=O)(=O)c3ccc(Cl)cc3)n2)c1,13.1%
15,O=c1[nH]c2ccc(Cl)cc2c2ccccc12,68.1%
16,O=C(CN1CCN(c2cc(=O)n(-c3ccccc3)c3ccccc23)CC1)Nc1ccc([N+](=O)[O-])cc1,62.1%
17,CCOC(=O)CNC(=O)CCCCSc1ncnc2nc[nH]c12,95.4%
18,Cc1nc2ccccc2c(=O)n1-c1cccc(OCc2cn(-c3cccc(O)c3)nn2)c1,87.7%
19,CC(=O)[C@@H]1CC[C@]2(C(N)=O)CC[C@]3(C)[C@H](CC[C@@H]4[C@@]5(C)CCCNC(C)(C)[C@@H]5CC[C@]43C)[C@@H]12,82.2%
20,CCCCCc1c(C)[nH]c(/C=C2\N=C(c3ccc[nH]3)C=C2Oc2ccc(OC)cc2)c1C,-54.8% [100 µM] (active)

row,Compound,growth
1,COc1cccc(-c2nc3sccn3c2-c2ccnc(NCCCNS(=O)(=O)c3ccc(F)cc3)c2)c1,13.3%
2,C=C(C=O)[C@@H]1CC[C@]2(C(=O)O)CC[C@]3(C)C(CC[C@@H]4[C@@](C)(CCC#N)[C@H](C(=C)C=O)CC[C@]43C)[C@@H]12 (some centres undefined),79.8%
3,Clc1ccc(N2CCN(CCCN3CCN(c4cccc(Cl)c4)CC3)CC2)cc1,23.5%
4,Cc1[nH]c(C(=O)Nc2ccccc2OC2CCNCC2)c(Cl)c1Cl,16.2%
5,CC(=O)n1cc([C@H]2CC[C@H](c3cn(C(C)=O)c4ccccc34)c3c2[nH]c2ccccc32)c2ccccc21,92.9%
6,COc1cc2c(c(OC)c1OC)C(=O)/C(=C/c1cc(C)c(O)c(C)c1)S2,5.19% (active)
7,CC(C)(Sc1cc(C(C)(C)C)c(O)c(C(C)(C)C)c1)Sc1cc(C(C)(C)C)c(OC(=O)CCC(=O)O)c(C(C)(C)C)c1,47.4%
8,CCN(CC)CCOc1ccc(C(=C(C)c2ccc(Cl)cc2)c2ccc(OCCN(CC)CC)cc2)cc1,-81.6% (active)
9,O=C(Nc1nc2ccc(C(F)(F)F)cc2s1)c1cc(Cl)ccc1O,-1.49% (active)
10,COc1cc(/C=C(\C#N)C(=O)c2ccccc2)ccc1OCc1ccccc1,96.4%
11,CC(C)(C)CC(C)(C)N(CSc1ccc(Cl)cc1)CSc1ccc(Cl)cc1,63.7%
12,CN(C)CCCOc1ccc2c(c1)CN(C(=O)c1cc(C(=O)N3Cc4cccc(F)c4C3)ccc1O)C2,106%
13,c1ccc(CCCCc2ccc3ccccc3n2)cc1,111%
14,COC(=O)[C@]12CC[C@@H](C)[C@H](C)[C@@H]1C1=CC[C@@H]3[C@@]4(C)C/C(=N\O)[C@H](O)[C@@]5(C)COC(=C45)C[C@@]3(C)[C@]1(C)CC2,-71.7% (active)
15,COc1ccc(/C(=N\O)c2cc(OC)c(OC)c(OC)c2)c(OC)c1N,29.2%
16,NS(=O)(=O)c1ccc(C2C3=C(CCCC3=O)OC3=C2C(=O)c2ccccc2C3=O)cc1 (centres undefined),-47.4% (active)
17,O=C(CCl)Oc1ccc([N+](=O)[O-])cc1,112%
18,N#Cc1nc(-c2ccc(F)cc2)oc1S(=O)(=O)N1CCN(c2ccc(F)cc2)CC1,86.9%
19,O=C(CSc1nc2ccc([N+](=O)[O-])cc2[nH]1)Nc1ccc(F)cc1,22.3%
